Compounds with a hit are over-represented: about 1.4% of the library has one in this group of screens.
EPAC1 antagonist – EPAC1 (human) antagonism; O95398; EPAC1 GEF assay, Rap1b-BODIPY-GDP exchange fluorescence; Potency, µM (titrated, usually from 115 µM), hits mostly inhibitors; 0.14% of 360,000 active; AID 720709; further: nearly all actives have a fitted effect of over 50% in size
hERG WT inh – blocks the wildtype human KCNH2 potassium channel. Q12809. U2OS, BacMam KCNH2, thallium flux FluxOr; hits give low values. activity change, % at 1.84 µM. 0.37% of 340,000 active. AID 720551;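 active means maximum activity change below -70%; inconclusive means maximum activity change between -70% and -50%; inactive means maximum activity change above -50%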
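U2OS cells were transduced with wild-type KCNH2 virus (2.03 x 10^8 / mL) for 4 h at room temperature, then cultured overnight at 37 C. Thallium flux was read with FluxOr dye. Rate constants were normalized to DMSO controls.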
EPAC2 ag – EPAC2 (human) agonism. Potency, µM (doses to about 154 µM), usual class: activators. 0.079% of 360,000 active. AID 720711. EPAC2 activation, biochemical qHTS; response scale: 100% = 6.5 mM cAMP response; further: nearly all actives have a fitted effect of over 50% in size
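Each well held 100 nM EPAC2, 250 nM RAP1B-BODIPY-GDP and 50 uM GDP. Fluorescence, read at 5-min intervals to 30 min, was referenced to a 6.5 mM cAMP positive control.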
EPAC1 ag – EPAC1 (human) agonism; O95398; EPAC1 agonist qHTS, biochemical assay; response scale: 100% = response to 6.5 mM cAMP; Potency, µM (doses to about 154 µM), hits mostly activators; 0.073% of 360,000 active; AID 720707; further: nearly all actives have a fitted effect of over 60% in size
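Read-out is the fluorescence drop as BODIPY-GDP leaves Rap1B (480 nm excitation, 540 nm emission), recorded every 5 minutes over 30 minutes. Reactions held 100 nM EPAC1, 250 nM Rap1B–BODIPY-GDP and 50 uM GDP, with 6.5 mM cAMP setting full activation.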
KCNH2 3.1 block – inhibitors of human KCNH2 3.1 potassium channel isoform; U2OS KCNH2 3.1, thallium flux FluxOr; hits give low values; activity change, % (tested at about 1.8 µM); 0.95% of 340,000 active;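 active means maximum activity change below -70%; inconclusive means maximum activity change from -70% to -50%; inactive means maximum activity change above -50%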;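 further: thallium influx rate constant from kinetic fluorescence after stimulation buffer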
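Thallium flux read-out: FluxOr dye with Red40 quencher in HBSS/HEPES, 45 min at RT. Rate constants from kinetic reads were normalized to positive and negative DMSO controls. Cells: U2OS virally expressing the 3.1 isoform.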
EPAC2 antag – blocks human EPAC2 exchange factor; EPAC2 GEF exchange of Rap1B-BODIPY-GDP, fluorescence; Q8WZA2; Potency, µM (top dose mostly 114 µM), hits mostly inhibitors; 0.18% of 360,000 active; further: nearly all actives have a fitted effect of over 45% in size
A number is an active result; n = inactive; u = inconclusive; x = no result shown. Unless noted, the call rests on the fitted dose curve; in most records, active means well fitted curve in the direction sought with a large enough effect; inconclusive means small, poorly fitted or top-dose-only effect, or another doubt; inactive means no such curve, though single readings can be large; an effect the other way counts as inactive or inconclusive.

SMILES	EPAC1 antagonist	hERG WT inh	EPAC2 ag	EPAC1 ag	KCNH2 3.1 block	EPAC2 antag
Oc1c(Br)cc(/C=N/Nc2ccc(Cl)nn2)cc1Br	25µM	n	n	n	n	n
Cn1cc(CN2CCC(n3nccc3NC(=O)c3ccccc3Cl)CC2)cn1	n	n	n	n	n	n
Cc1cc2nc3ccc(=[N+](C)C)cc-3sc2cc1N	n	n	n	n	-94	n
COc1ccccc1C(=O)Nc1ccnn1C1CCN(CCCC2CCCC2)CC1	n	-143	n	n	-114	n
O=C(c1ccco1)N1CCN(S(=O)(=O)c2ccc(S(=O)(=O)NC3CC3)cc2)CC1	n	n	n	n	-83	n
CC(C)C[C@@H](CN(C)N=O)N(C[C@H](Cc1ccccc1)N(CCc1ccccc1)N=O)N=O	n	n	n	n	n	n
COc1ccc(CCNC(=O)COc2ncnc3cc([N+](=O)[O-])ccc23)cc1	n	n	n	n	-107.3	n
O=C(c1ccco1)N1N=C(c2cccs2)CC1c1ccco1 (stereo not given)	n	n	n	n	n	n
COc1ccc(CCN(C)CC(O)COc2c(C)ccc(C)c2C)cc1OC (stereo not given)	n	x	n	n	u	n
O=C(CN(Cc1ccco1)S(=O)(=O)c1ccccc1)N/N=C/c1ccccc1C(=O)O	n	n	n	n	-104	n
CC[N+](CC)(CC)CC(=O)Nc1ccc(SC(F)F)cc1	n	n	n	n	n	n
CCOC(=O)C1(CCOc2ccccc2)CCN(Cc2ccc(OC)c(O)c2)CC1	n	-77	n	n	-112	n
O=S1(=O)N[C@@H](Cc2ccccc2)COc2cc(N3CC[C@H](O)C3)ccc21	n	x	n	n	x	n
O=C(CN1CCCc2ccccc21)NC(=O)NCc1ccccc1	n	n	n	n	n	n
CC(C)c1ccc(NC(=O)CN2CCN(c3ccccn3)CC2)cc1	n	n	n	n	n	n
COCC(=O)Oc1cc(-c2ccc(C)cc2C)c(OC(=O)COC)c(-c2ccc(C)cc2C)c1	n	n	n	n	n	n
CC(C)(C)CNC(=O)c1cccc2c1C(=O)c1ccc(-c3cc4ccccc4o3)cc1S2(=O)=O	u	n	100µM	n	n	n
COc1ccc(C(=O)N2CCc3[nH]nc(-c4ccccc4)c3C2)cc1	n	n	n	n	n	n
COc1cc([N+](=O)[O-])ccc1NC(=O)NCC1CCN(Cc2ccc(Cl)cc2)CC1	n	-107	n	n	-102	n
Cc1ccc(C(=O)N/C(=C/c2ccc(F)cc2)C(=O)NCc2ccncc2)cc1	n	u	n	n	-90	n
CCOC(=O)C(C)Sc1nc2c(c(=O)[nH]c(=O)n2C)n1Cc1ccc(Cl)cc1 (stereo not given)	n	u	n	n	-91	n
Cc1cc(C)c(CN2CCC(n3nccc3NC(=O)c3ccccc3Cl)CC2)cc1C	n	n	n	n	x	n
Cc1ccc(Nc2nc(N)nc(CN3CCN(Cc4ccc5c(c4)OCO5)CC3)n2)cc1	n	n	n	n	-80	n
Cc1cc(F)c(F)c(C(=O)N2CCCCC2C)c1Cl (stereo not given)	n	n	n	n	n	n
O=C(CN(c1ccccc1Cl)S(=O)(=O)c1ccccc1)N/N=C/c1ccccc1C(=O)O	n	n	n	n	n	u
O=C(N[C@@H]1CCC(=O)N(CC[C@H](Oc2ccccc2)c2ccccc2)CC1)OCc1ccccc1	n	n	n	n	n	n
COc1ccccc1N1CCN(CCCCOc2c(OC)cccc2OC)CC1	n	n	n	n	n	n
CCOC(=O)C1(CCOc2ccccc2)CCN(Cc2cc(OC)c(O)c(OC)c2)CC1	n	n	n	n	-77	n
